GluA2 TARP mod – GluA2-stargazin AMPA receptor complex modulation. AID 1259245. calls only at 30 µM. HEK293 GluA2+stargazin, membrane potential dye (FDSS), glutamate EC50; hits were called plate by plate, in both directions. hit rate 3.5% among 40,000;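 active means any of four per-well response measures lying three or more SD from its plate-wide compound average, in either direction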
GIRK2 activator – Activates human GIRK2-containing potassium channels; HEK293 GIRK2/NPY4 cells, thallium flux fluorescence; activation (% efficacy), % for hits at 75 µM; 34,000 tested, under 10 active;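 active means primary screen hit, no activity in plain HEK293 cells, and in GIRK2-only cells above 5% efficacy rising with concentration; inactive means the rest, including fluorescent compounds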;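 further: efficacy is normalized control-subtracted fluorescence 15 s after thallium addition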
* = called active by the depositor; i = inactive; / = no result given; + = active, no number; ! = a repeat was not active. Shown is part of a subset that was picked to be rich in hits.

SMILES	GluA2 TARP mod	GIRK2 activator
CN(C)c1ccc(NC(=O)c2ccc(S(=O)(=O)N3CCOCC3)cc2)cc1	i	/
COc1ccc(N2CCN(C(=O)c3ccc(S(=O)(=O)N4CCCC4)cc3)CC2)nn1	/	i
Cc1cc(=O)[nH]c(-n2nc(-c3ccco3)cc2NC(=O)C2CC2)n1	+	i
COC(=O)c1ccc(NC(=O)c2nnn(-c3ccccc3)c2C)cc1	i	i
O=C(Nc1ccc2cn[nH]c2c1)c1ccc(=O)[nH]n1	+	i
Cn1cccc1C(CNC(=O)c1ccc(F)cc1)N1CCOCC1 (configuration not stated)	+	i
O=C(NCC(c1ccco1)N1CCOCC1)c1ccc2nsnc2c1 (configuration not stated)	i	i
O=C(NCc1n[nH]c(=O)c2ccccc12)c1cc(=O)c2ccccc2o1	+	i
COc1ccc2c(=O)c(Oc3ccccc3F)c(C)oc2c1	i	/
COc1cccc(C(CNC(=O)Nc2ccc(Cl)cc2)N2CCOCC2)c1 (configuration not stated)	+	i
Cc1cccc(Nc2ccc(N3CCN(C(=O)Cc4cccs4)CC3)nn2)n1	+	i
CN1CC(NC(=O)CSCc2ccccc2)CC1=O (configuration not stated)	/	i
CSCCn1c(=NC(=O)c2cc(C)no2)sc2ccccc21	i	i
CC(c1ccccc1)n1c(N2CCCC2)nc2c1c(=O)n(C)c(=O)n2C (configuration not stated)	i	i
CCN(C1CCCCC1)S(=O)(=O)c1ccc(C(=O)Nc2nccs2)cc1	i	i
COc1ccc2[nH]c3c(SCC(=O)Nc4ccc5c(c4)OCO5)ncnc3c2c1	i	i
Cc1cccc(Nc2ccc(N3CCN(C(=O)C4CCC(=O)N4)CC3)nn2)n1 (configuration not stated)	+	i
O=C1Nc2ccccc2Oc2ccc(NS(=O)(=O)C3CCCCC3)cc21	+	/
COc1ccc(NC(=O)Cn2c(=O)n(CC(C)C)c(=O)c3nscc32)c(OC)c1	i	i
COc1ccc(-c2ccc(=O)n(CCNS(=O)(=O)c3ccc(F)cc3F)n2)cc1	i	/
O=C(NCCc1ccccc1)C(=O)NCC1(c2cccs2)CCOCC1	i	/
O=C(CCc1csc(NC(=O)c2ccc[nH]c2=O)n1)NCc1ccc2c(c1)OCO2	i	i
COCCN1CCC(CNC(=O)NC(C)C)CC1	/	i
COC(=O)c1sc2ccccc2c1NC(=O)CSCc1ccccc1	i	i
Cc1ccc(-c2nnc(NC(=O)c3ccc(S(=O)(=O)N4CCCCC4)cc3)o2)cc1C	i	i
SMILES	GluA2 TARP mod	GIRK2 activator
CC(C(=O)Nc1nc2ccc(S(C)(=O)=O)cc2s1)N1C(=O)c2ccccc2S1(=O)=O (configuration not stated)	i	/
COc1ccc(S(=O)(=O)NCC(O)c2ccc(C(F)(F)F)cc2)c(C)c1 (configuration not stated)	+	i
COCCNC(=O)Cc1ccc(NS(=O)(=O)c2cc(C)c(C)cc2C)cc1	i	i
COC(=O)c1sc(NC(=O)c2ccc(Cl)s2)c(C#N)c1C	i	i
CCCCn1c(=O)c2c(nc3n2CC(C)CN3c2ccccc2OC)n(C)c1=O (configuration not stated)	i	/
C=CCNC(=O)Nc1nc(C(=O)OCC)cs1	i	i
Cc1cccc(NC(=O)CC2SC(=O)N(CC(=O)c3ccccc3)C2=O)c1 (configuration not stated)	+!	i
O=C(Nc1ccc2cn[nH]c2c1)C1CN(c2nc3ccccc3s2)C1	i	i
COc1ccc(Br)cc1S(=O)(=O)N1CCCCCC1	+	/
O=C(CCSc1ccc(Cl)cc1)Nc1nnc(-c2ccccn2)o1	i	i
COc1ccc(S(=O)(=O)NCc2nnnn2-c2ccc(F)c(F)c2)cc1	i	/
COc1ccc(Cl)cc1S(=O)(=O)NCCCN1CCOC(c2ccccc2)C1 (configuration not stated)	/	i
COc1ccc(Cl)cc1S(=O)(=O)N1CCN(S(=O)(=O)c2cc(Cl)ccc2OC)CC1	i	/
Cc1cc(C)n(CCNC(=O)c2ccc(N3CCCC3)nn2)n1	i	i
Cc1cc(-c2nnc(NC(=O)c3cc4ccccc4o3)o2)nn1C	i	i
CCN(CC)S(=O)(=O)c1ccc(C(=O)Nc2nnc(-c3ccc(Br)s3)o2)cc1	+	i
COc1ccc2nc(-c3ccc(NC(=O)c4ccc(C(F)(F)F)cc4)cc3)cn2n1	/	i
CCOc1ccc(-n2nnnc2SC(C)C(=O)Nc2cccc(C(C)=O)c2)cc1 (configuration not stated)	+	/
Cc1ccc(NC(=O)c2cc(-c3cccs3)nc3c2c(C)nn3C2CCS(=O)(=O)C2)cc1 (configuration not stated)	+	i
O=C(c1c(F)cccc1Cl)N1CCN(c2cc(-n3ccnc3)ncn2)CC1	i	i
Cc1ccc(S(=O)(=O)/C(C#N)=C/N2CCN(Cc3ccccc3)CC2)cc1C	+	i
COc1ccccc1CNC(=O)Cc1cc(-c2ccc3c(c2)OCO3)on1	/	i
O=C(CC1CCCC1)Nc1cc(-c2ccco2)nn1-c1nc2c(c(=O)[nH]1)CCC2	i	i
COc1cccc(-n2nnc3c(N4CCN(C(=O)c5cccc(C(F)(F)F)c5)CC4)ncnc32)c1	i	/
COc1cc([N+](=O)[O-])cc2sc(NC(=O)CCCS(=O)(=O)c3ccccc3)nc12	+	i
SMILES	GluA2 TARP mod	GIRK2 activator
Cc1ccc(NC(=O)/C=C2\SC(=O)N(CCC(=O)Nc3ccc(Cl)cc3)C2=O)cc1	i	/
COCCNC(=O)N1CCC(c2nnc(C3CC3)o2)CC1	i	i
O=C(c1ccc2c(c1)OCO2)N1CCN(c2ccc(-c3ccncc3)nn2)CC1	i	i
O=C(NCC1CCN(c2ccccn2)CC1)Nc1cccc(C(F)(F)F)c1	i	/
Cc1cc(C)n(CCC(=O)O)c(=O)n1	i	i
CCN(CC)CCNC(=O)c1cc2cc(Br)cc(OC)c2oc1=O	i	/
CCCn1c(C2CC(=O)N(CCc3ccccc3)C2)nc2ccccc21 (configuration not stated)	+	/
CCCC(=O)NCCOc1ccc2nnc(-c3ccc(OC)c(OC)c3)n2n1	+	i
O=C(NCCOc1cccc(C(F)(F)F)c1)c1ccc(Cl)c([N+](=O)[O-])c1	i	i
COc1ccc(C)cc1S(=O)(=O)N1CCN(c2ccc(-c3ccccc3)nn2)CC1	i	i
COc1ccc(S(=O)(=O)N2CCC(C(=O)Nc3nnc(-c4ccccc4)o3)CC2)cc1	i	i
COC(=O)NCC1(c2ccc(OC)cc2)CCCC1	i	i
O=C(NCC1CCN(C(=O)c2cc3ccccc3o2)CC1)c1c(F)cccc1F	i	i
COc1ccc(C)cc1S(=O)(=O)NCC1CCN(C)CC1	i	/
Cn1nnc2c(SCC(=O)N3CCC(Cc4ccccc4)CC3)ncnc21	i	i
Cc1cccc(NC2SC(=O)N(Cc3ccccc3)C2=O)c1 (configuration not stated)	+	i
COc1ccc(S(=O)(=O)CCCC(=O)Nc2ccc3sccc3c2)cc1	i	i
COc1ccc(S(=O)(=O)N2CCCc3cc(NC(=O)C(C)(C)C)ccc32)cc1	+	/
O=C(Nc1ccc(-c2ccc(N3CCOCC3)nn2)cc1)Nc1ccccc1F	i	i
CCOC(=O)CN1CCN(c2nc3c(c(=O)[nH]c(=O)n3C)n2CCc2ccccc2)CC1	+	/
Cc1cc(C(=O)Nc2nnc(-c3cc(C)n(C)n3)o2)nn1C	+	i
CCOc1cc(C)c(Cl)cc1S(=O)(=O)N1CCCCC1CC (configuration not stated)	+	/

Screens as filed in PubChem BioAssay.
